The nature of the test: NFkB reporter suppression in cystic fibrosis bronchial cells – cell-based, uHTS hits, panel, cytotoxicity readout, dose response (AID 624344). To be noted: CF bronchial epithelial cells, PAF-induced NFkB reporter inhibition, with PAF, run 1; at 79 µM (top of the series) unless noted.
As for `CCCCCCCCCc1nc2sc3c(c2c(=O)n1NC(=O)c1ccc([N+](=O)[O-])cc1)CC(C)(C)OC3`, the inhibition (usually the drop in the measured response relative to a control, in per cent) is 80.5%.

As for `Nc1nc(N)nc(-c2cc([N+](=O)[O-])ccc2O)n1`, the inhibition was 76.3%.

On to `Nc1nc(N)nc(-c2ccc(Cl)c(Cl)c2)n1`, for which the inhibition was determined as 116%.

With `O=C(Nc1cccnc1)c1sc2cccc(F)c2c1Cl`, the inhibition is 76.8%.

For `COc1ccc(S(=O)(=O)N(C(C)=O)c2ccc(OC(C)=O)c3ccccc23)cc1[N+](=O)[O-]`, the inhibition was found to be 59.1%.

`CN(C)CCCN(C(=O)CCS(=O)(=O)c1ccccc1)c1nc2cc3c(cc2s1)OCO3`: the inhibition was 88.7%.

For `CCN1CCN(Cc2ccc(NC(=O)c3ccc(C)c(NC(=O)c4csc(-c5ccncc5)n4)c3)cc2C(F)(F)F)CC1`, the inhibition was 107%.

For `FC(F)(F)c1nnc2c(Sc3ccccc3)nc3ccccc3n12`, the inhibition came out at 92.8%.

As to `Cc1ccc(C(=O)c2cc([N+](=O)[O-])ccc2N2CCCCC2)c(C)c1`, the inhibition is 79.4%.

`CCCNC(=O)COC(=O)c1ccccc1C(=O)c1ccc(Cl)c([N+](=O)[O-])c1`: the inhibition stood at 96.2%.

For `COc1ccc(-c2oc3ccc(-c4ccc5c(c4)OCO5)cc3c2C#CC2(O)CCCCC2)cc1`, the inhibition amounted to 101%.

Regarding `O=C1OC(Nc2nc(-c3ccc(F)cc3)cs2)c2ccccc21` (stereo not given), the inhibition was determined as 102%.

Consider `CC(C)C[C@@H]1NC(=O)[C@H](Cc2ccccc2)N(C)C(=O)[C@H](C)NC(=O)c2ccccc2NC(=O)[C@H](Cc2ccc(O)cc2)N(C)C1=O`, for which the inhibition is 102%.

In the case of `CN(C)CCCN(C(=O)CCOc1ccccc1)c1nc2c(F)cccc2s1`, the inhibition worked out at 99.3%.

With `O=C(Nc1cccc(Cl)c1)Nc1cc(S(=O)(=O)N2CCCCC2)ccc1Cl`, the inhibition was 117%.

As to `O=C(CCl)N(Cc1cc(=O)[nH]c2ccccc12)c1ccccc1`, the inhibition was found to be 68.3%.

For the compound `Cc1c(Cl)cccc1NC(=O)CSc1nc2ncc(Cl)cc2[nH]1`, the inhibition amounted to 98.5% [at 19.8 µM].

With `CC1(Cc2cccc(F)c2)C(=O)Nc2ccc(-c3cccnc3)cc21` (stereo not given), the inhibition worked out at 112%.

On to `O=C(c1cncc(Br)c1)N1CCc2ccccc2C1`, for which the inhibition is 92.5%.

Turning to `COc1ccc(COC(=O)C2=C(C)NC(=O)NC2c2ccc(F)cc2)cc1` (stereo not given), the inhibition was found to be 90.1%.

Regarding `O=C(Nc1ccc2c(c1)OCCO2)c1cc(-c2ccccn2)nc2ccc(Br)cc12`, the inhibition amounted to 6.4%.

In the case of `O=C(Nc1ccccc1)Nc1ncc([N+](=O)[O-])s1`, the inhibition worked out at 108%.

As for `COc1cccc(Nc2ncnc3ccc(Br)cc23)c1`, the inhibition turned out to be 119%.

In the case of `CC(C)[C@H](CO)Nc1nc(NCc2ccc(S(N)(=O)=O)cc2)c2ncn(C(C)C)c2n1`, the inhibition is 107%.

Regarding `O=C(CC12CC3CC(CC(C3)C1)C2)Nc1nncs1`, the inhibition was found to be 105%.

For the compound `c1ccc2c(-c3cncc4ccccc34)cncc2c1`, the inhibition was 110%.

As to `Cc1ccc(S(=O)(=O)/N=C(\CCl)N2CCOCC2)cc1`, the inhibition was 110%.

As to `CCc1ccc(Nc2n[n+](-c3ccccc3)c(-c3c(Cl)cccc3Cl)s2)cc1`, the inhibition was 116%.

For `Cc1ccc(CSc2nccc(-c3c(C)nc4ccccn34)n2)cc1`, the inhibition was 101%.

On to `COc1ccc(-c2cc(NC=O)c3ncc(-c4cc(OC)c(OC)c(OC)c4)n3c2)cc1`, for which the inhibition is 50.1%.

With `O=C(Nc1cccc(-c2cnc3ccccc3n2)c1)c1cccc(NC(=O)c2ccco2)c1`, the inhibition turned out to be 98.6%.

As for `O=C(Nc1cccc(Cl)c1)Nc1csc([N+](=O)[O-])c1`, the inhibition is 114%.

On to `C=CCn1cnc2c(c1=O)c1nc3ccccc3nc1n2/N=C/c1cc(OC)c(OC)c(OC)c1`, for which the inhibition was determined as 109%.

Take `CCOC(=O)C1=C(CC)Nc2ccccc2N=C1NC(=O)c1oc2ccccc2c1C`: the inhibition is 111%.

Regarding `CCOC(=O)[C@@H]1[C@H]2COc3ccc(Br)cc3[C@H]2N2C(=O)N(c3ccc(C)cc3)C(=O)[C@]12C`, the inhibition is 14.6%.

In the case of `COc1ccc(/C=C/C(=O)c2cc(F)ccc2OC(=O)c2ccccc2C)cc1OC`, the inhibition worked out at 4.66%.

Regarding `COc1ccc(C(=O)N[C@H](C(=O)Nc2nc3ccccc3[nH]2)C(C)C)cc1`, the inhibition came out at 99.8%.

For `CCCN(CC)c1ncnc2[nH]ncc12`, the inhibition amounted to 106%.

Consider `Nc1nc(/C=C/c2cccnc2)nc(-c2ccccc2O)n1`, for which the inhibition was 100%.

As to `COc1cc(O)c(CC=C(C)C)c(O)c1C(=O)CCc1ccc(O)cc1`, the inhibition came to 112%.

The values are drawn from PubChem BioAssay.
